Results reported in PubChem BioAssay (NCI).
Compounds without any hit were thinned out: in the full panel of roughly 83,000, 20% have a hit.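 In brief: 96-well plates, 48 h treatment, single concentration, percent growth endpoint.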 Values without a mark were called inactive. Calls of active or inactive are those of the source. Rule for the calls: active = growth percent below 10; inactive = the rest.

Experiments:
Experiment in all cases: NCI-60 one-dose screen, 48 h (100 = growth as untreated, 0 = no growth, -100 = all killed)
Details in all cases: 10 µM unless noted
HCT-15 colon = system: HCT-15 colon
HT29 colon = system: HT29 colon
SNB-75 CNS = system: SNB-75 CNS
SNB-19 CNS = system: SNB-19 CNS
U251 CNS = system: U251 CNS
PC-3 prostate = system: PC-3 prostate
SK-MEL-5 melanoma = system: SK-MEL-5 melanoma
UACC-62 melanoma = system: UACC-62 melanoma
LOX IMVI melanoma = system: LOX IMVI melanoma
SK-MEL-28 melanoma = system: SK-MEL-28 melanoma
SK-MEL-2 melanoma = system: SK-MEL-2 melanoma
EKVX NSCLC = system: EKVX NSCLC
SN12C renal = system: SN12C renal
UO-31 renal = system: UO-31 renal
TK-10 renal = system: TK-10 renal
ACHN renal = system: ACHN renal
CAKI-1 renal = system: CAKI-1 renal
A498 renal = system: A498 renal
CCRF-CEM leukemia = system: CCRF-CEM leukemia
MOLT-4 leukemia = system: MOLT-4 leukemia

Compound | growth (HCT-15 colon) | growth (HT29 colon) | growth (SNB-75 CNS) | growth (SNB-19 CNS) [%] | growth (U251 CNS) | growth (PC-3 prostate) | growth (SK-MEL-5 melanoma) | growth (UACC-62 melanoma) | growth (LOX IMVI melanoma) | growth (SK-MEL-28 melanoma) [%] | growth (SK-MEL-2 melanoma) | growth (EKVX NSCLC) [%] | growth (SN12C renal) [%] | growth (UO-31 renal) | growth (TK-10 renal) [%] | growth (ACHN renal) | growth (CAKI-1 renal) | growth (A498 renal) | growth (CCRF-CEM leukemia) | growth (MOLT-4 leukemia) [%]
COc1cc(/C=C\c2cc(/C=C\c3ccc(O)c(OC)c3)n(C(=O)COc3ccccc3)n2)ccc1O | 9.64% (active) | -33.2% (active) | 22.7% | 14.8 | 8.81% (active) | 8.49% (active) | -28.8% (active) | 4.88% (active) | 3.23% (active) | 18.4 | -18.7% (active) | 28.1 | 15.7 | 0.475% (active) | 12.7 | 18% | 24.2% | 11.2% | 6.79% (active) | –
CC(C)c1ccc(Nc2ccc3c(OCCCN4CCN(C)CC4)cccc3n2)cc1 | -35.9% (active) | -50.3% (active) | 68.9% | 63.7 | 23.9% | 62.9% | 58.3% | 1.02% (active) | -70.7% (active) | 13.7 | 105% | 80.7 | 91.3 | 71.5% | 91 | 80.4% | 64.4% | 77.8% | 30% | –
CCCCN1C=CCN(CCCC)C1 | 90.2% | 49.2% | 66.8% | 31.1 | 22.4% | 32.4% | -6.08% (active) | 24.5% | 68.8% | 40 | 24.4% | 47.5 | 34.8 | 74.6% | 56.8 | 98.1% | 86% | 78.4% | 87.2% | –
O=C1C=CC(=O)N1c1cccc(Cl)c1 | 101% | 85.9% | 115% | 118 | 99.2% | 89.2% | 106% | 105% | 102% | 108 | 116% | 108 | 126 | 104% | 68.2 | 98.4% | 79.4% | 94.6% | 55.4% | –
CCCCCCCC(=O)OCC/C=C/C1OC1C1OC(=O)/C=C\C=C\C(=O)N(C(C)=O)C(=O)/C=C(/C)CCC2OC2C1OC(=O)NC(C)=O (stereo not drawn) | 84.1% | 50.8% | 79.3% | 179 | 69.8% | 84.5% | 67.5% | 68% | 54% | 87.1 | 89.8% | 83.5 | 63.2 | 69% | 37.5 | 29.2% | 71% | 90.7% | – | –
Oc1ccc(C2c3ccccc3Oc3ccccc32)c2cccnc12 | 30.3% | 21.7% | 27.2% | 26.7 | 10.8% | 34.2% | -58.8% (active) | 4.38% (active) | 5.35% (active) | 36 | 27.4% | 20.4 | 22.9 | 4.44% (active) | 39.1 | 7.81% (active) | 0.125% (active) | 36% | – | –
Cn1cc(-c2nc(-c3c[nH]c4c(Cl)nccc34)cs2)c2cc(F)ccc21 | 99.2% | 87.8% | 107% | 98 | 85.8% | 92.9% | 94.5% | 97.5% | 109% | 112 | 95.6% | 94.2 | 98.6 | 103% | 95 | 114% | 99.2% | 83.2% | 97.8% | –
N#Cc1c(-c2ccccc2)nc2c(c(-c3ccccc3)nn2-c2ccccc2)c1-c1ccc(O)cc1 | 34.8% | 84.7% | 33.2% | 39.3 | 24.3% | 4.85% (active) | 59% | 61.5% | -48.3% (active) | 49.1 | 72.7% | 45.2 | 61.9 | 27.9% | 21.7 | 42.3% | 53.4% | -1.01% (active) | 22.1% | –
Cc1nc2ccc(Cl)cn2c1-c1nnc(SCc2ccc([N+](=O)[O-])cc2)o1 | 60.3% | 83.9% | 39.8% | 39.8 | 57.7% | 74% | 43.8% | 46.3% | 69.3% | 40.2 | 84.9% | 65.3 | 48.4 | 39.5% | 91.3 | 31.3% | 65.7% | 48.7% | 116% | 93.7
CCCCC/C=C/C(C)=C/C1CC(C)C/C=C/CCC(O)C(OC(N)=O)CCC(C)CC(O)C(C)C(=O)O1 (stereo not drawn) | 89.8% | 96.9% | 98.9% | 183 | 82.1% | 73.7% | 61.4% | 82% | 73.9% | 85.7 | 92.6% | 91.9 | 97.2 | 64.3% | 100 | 73.1% | 78.9% | 71.7% | – | –
COc1ccc(-c2cnc3c(-c4cccc5cnccc45)cnn3c2)cc1 | 64.5% | 41.3% | 42% | 47.2 | 56.3% | 50.6% | 56.5% | 59.3% | 80% | 60.5 | 75.5% | 96.1 | 58.8 | 52.1% | 65.8 | -1.14% (active) | 61.4% | 44.6% | 59.2% | –
COc1ccc2[nH]c(O)c(/C=c3/cc4c(c(-c5ccc(F)cc5)n3)=Nc3ccccc3-4)c2c1 | 26.7% | -29.8% (active) | 82.6% | 78 | 66.3% | 85% | 72.1% | 90.2% | 68.9% | 93.9 | 103% | 74.1 | 88.6 | 72.5% | 107 | 92.2% | 87% | 70.2% | – | –
N#C/C(=C\c1cccc(C#N)c1)c1ccccc1 | 111% | 96.6% | 88.9% | 109 | 89.2% | 99.7% | 101% | 108% | 98.9% | 115 | 112% | 90.7 | 98.9 | 93.3% | 91 | 106% | 96% | 112% | – | –
Cc1nc2sccn2c1-c1nc2sccn2c1/C=C1/C(=O)Nc2ccccc21 | 29.4% | 0.756% (active) | 15.2% | 31.5 | 24.6% | 28.7% | 20.5% | 33.6% | 36.3% | 45.3 | 61% | 56.6 | 65.6 | 39.6% | 70.9 | 41.5% | 2.29% (active) | 5.72% (active) | 35% | –
COC1=CC(=O)c2ccccc2C1=O | 99.7% | 38.9% | 33.7% | 105 | 52.6% | 65.7% | 47.8% | 74.2% | 4.09% (active) | 90 | 69.3% | 110 | 84.8 | 71.9% | 94 | 75.6% | 95.6% | 107% | – | –
Cc1cc(Cl)nc(N(CCNc2ccnc3cc(Cl)ccc23)Cc2ccccn2)n1 | 48.7% | 24.7% | 78.6% | 62.5 | 26.8% | 56.9% | 41.3% | 66.3% | 58.4% | 62.1 | 69.5% | 61.4 | 52.6 | 43.2% | 63.3 | 44.9% | 56.1% | 85.8% | 7.95% (active) | –
CCN1C(=O)N(CC)C2Nn3c(s/c(=C\c4ccc(OC)cc4)c3=O)=NC21 (stereo not drawn) | 32.2% | 83.1% | 8.85% (active) | 53.1 | 39.3% | 44.1% | 47.6% | 34.1% | 53.6% | 62.8 | 51.9% | 82.2 | 62.6 | 48.6% | 11.2 | 42.7% | 31.9% | -2.46% (active) | 53.2% | –
